Bioassay records deposited in PubChem by Broad Institute.
The sample as a whole holds a higher share of hits than the screen did.
U2OS ROS induce = cancer cell ROS induction; U2OS ROS induction, H2DCF-DA fluorescence; ROS induction (% of piperlongumine), % at 10 µM; 46,000 compounds, 2% hits; in the data active = ROS induction above about 79%, passing the limit was not always enough
Hits are given with their value; 0 = inactive.

SMILES	U2OS ROS induce
CC(/C(O)=C(/C#N)c1nc2ccccc2[nH]1)N1C(=O)c2ccccc2C1=O (stereo unspecified)	0
COc1ccc(S(=O)(=O)N(C)C[C@H]2Oc3c(NC(=O)NC4CCCCC4)cccc3C(=O)N([C@@H](C)CO)C[C@H]2C)cc1	0
COc1ccc(NC(=O)Nc2cccc3c2O[C@@H](CN(C)C(=O)Nc2ccc(C(F)(F)F)cc2)[C@H](C)CN([C@H](C)CO)C3=O)cc1	0
O=C(NC(=S)NCC1COc2ccccc2O1)c1ccc(Cl)cc1 (stereo unspecified)	0
Cc1ccccc1OCC(=O)Nc1ccccc1NC(=O)c1ccco1	0
C[C@H](CO)N1C[C@H](C)[C@H](CN(C)CC2CC2)Oc2c(NS(=O)(=O)c3ccccc3)cccc2C1=O	0
COc1ccc(NC(=O)Nc2ccc3c(c2)C(=O)N([C@H](C)CO)C[C@H](C)[C@@H](CN(C)Cc2ccccc2)OCCCC[C@@H](C)O3)cc1	0
O=C(CN1C(=O)CCc2ccccc21)NC1CCCCC1	0
C[C@H]1CN([C@@H](C)CO)C(=O)Cc2cc(NS(=O)(=O)c3ccc(F)cc3)ccc2O[C@@H]1CN(C)Cc1ccc(C(F)(F)F)cc1	146
COC(=O)[C@]1(Cc2ccccc2CN=[N+]=[N-])N=C(c2ccc(OCCCO)cc2)O[C@@H]1c1ccccc1N=[N+]=[N-]	0
C=CC[C@@]12N=C(c3ccc(OCCCO)cc3)O[C@@H]1c1ccccc1CN(C(=O)c1ccccc1)C2=O	0
COC(=O)c1cc(O)cc(OC)c1C(=O)c1c(O)cc(C)cc1O	94
Cc1noc(C)c1S(=O)(=O)N(C)C[C@H]1OCCCC[C@@H](C)Oc2ccc(NS(C)(=O)=O)cc2C(=O)N([C@H](C)CO)C[C@@H]1C	0
C[C@@H]1CN([C@@H](C)CO)C(=O)c2cc(N(C)C)ccc2O[C@@H]1CN(C)Cc1ccccc1	0
Cc1nnc(SCC(=O)Nc2ccccc2C(F)(F)F)s1	0
COc1ccc([Si](C)(C)[C@H]2[C@H](CCn3cc([C@H](O)c4ccccc4)nn3)O[C@@]3(C(=O)N(Cc4cccc(N5CCC5=O)c4)c4ccccc43)[C@@H]2C)cc1	0
COc1cc(OC)cc(-c2nnc(SCC(=O)Nc3ccc(Cl)cc3C)n2-c2ccccc2)c1	0
NC(=O)c1c(NC(=O)c2cnn3c(C(F)F)cc(-c4ccccc4)nc23)sc2c1CCC2	0
C[C@@H]1CN([C@@H](C)CO)C(=O)CCCn2nncc2CO[C@@H]1CN(C)C(=O)Nc1ccc(C(C)(C)C)cc1	114
Cc1ccc(S(=O)(=O)Nc2ccc3c(c2)CC(=O)N([C@H](C)CO)C[C@@H](C)[C@H](CN(C)S(=O)(=O)c2ccc(C)cc2)O3)cc1	0
C[C@H](CO)N1C[C@H](C)[C@H](CN(C)Cc2ccc(C(=O)O)cc2)Oc2ccc(NS(C)(=O)=O)cc2CC1=O	0
C[C@H](CO)N1C[C@H](C)[C@H](CN(C)S(=O)(=O)c2cn(C)cn2)Oc2ncc(C#CC(C)(C)O)cc2C1=O	0
COc1ccc(-c2nnc(SCc3ccc(OC)c([N+](=O)[O-])c3)n2-c2ccccc2)cc1	0
C[C@@H]1CN([C@@H](C)CO)C(=O)Cc2cc(NC(=O)Cn3cnnn3)ccc2O[C@@H]1CN(C)C(=O)NC1CCCCC1	0
O=C(CCCCCCC(=O)Nc1ccccc1O)N/N=C/c1ccc(-c2ccccc2)c(F)c1	0
SMILES	U2OS ROS induce
C[C@H]1CN([C@@H](C)CO)C(=O)Cc2cc(NC(=O)Cn3cnnn3)ccc2O[C@H]1CN(C)C(=O)Nc1ccc(C(F)(F)F)cc1	0
C[C@H](CO)N1C[C@H](C)[C@H](CN(C)Cc2ccc(C(F)(F)F)cc2)Oc2c(cccc2N(C)C)C1=O	0
O=C(NCc1ccc2c(c1)OCO2)c1ccc2c(=O)n(Cc3ccccc3)c(=S)[nH]c2c1	0
C[C@@H]1CN([C@H](C)CO)C(=O)c2cc(NC(=O)Nc3ccc4c(c3)OCO4)ccc2O[C@H]1CN(C)Cc1ccc(C(F)(F)F)cc1	118.7
COc1cccc(-c2cnc3c(c2)C(=O)N([C@H](C)CO)C[C@H](C)[C@H](CN(C)C(=O)NC2CCCCC2)O3)c1	0
C[C@H]1CN([C@@H](C)CO)C(=O)c2cccc(NC(=O)CCCCCC(=O)Nc3ccccc3N)c2O[C@@H]1CN(C)CC1CC1	124.1
O=C(CSc1nnc(-c2cccc([N+](=O)[O-])c2)n1-c1ccccc1)NC1CCCCC1	0
COC(=O)c1cc(O)cc(OC)c1C(=O)c1c(O)cc(C)cc1OC	0
C[C@H](CO)N1C[C@H](C)[C@@H](CN(C)Cc2ccc(Oc3ccccc3)cc2)Oc2ccc(NS(=O)(=O)c3cccs3)cc2C1=O	93.2
COCCOC(=O)N1C(=O)[C@@]2(c3cc(C#CCC(C(=O)OC)C(=O)OC)ccc31)[C@H](c1ccc(OCCO)cc1)N1[C@H](c3ccccc3)[C@H](c3ccccc3)OC(=O)[C@H]1[C@@H]2C(=O)N1CCN(c2ncccn2)CC1	112
CCOC(=O)c1sc(SC)c2c1CCc1cnc(SC)nc1-2	0
Cc1noc(C)c1S(=O)(=O)N(C)C[C@@H]1Oc2ccc(NS(=O)(=O)c3cccs3)cc2CC(=O)N([C@@H](C)CO)C[C@@H]1C	0
Cc1noc(C)c1NC(=O)Nc1ccc2c(c1)C(=O)N([C@@H](C)CO)C[C@@H](C)[C@@H](CN(C)C(=O)Nc1c(C)noc1C)O2	0
Cc1ccc2oc(-c3cccc(NC(=O)COc4cccc(C)c4C)c3)nc2c1	0
C[C@H](CO)N1C[C@H](C)[C@H](CN(C)C(=O)Nc2ccc(C(F)(F)F)cc2)Oc2ccc(NC(=O)Nc3ccc4c(c3)OCO4)cc2C1=O	102.9
Cc1cc2c(cc1S(=O)(=O)N1CCc3ccccc31)OCC(=O)N2	0
Nn1c(Cc2ccccc2)nc2sc3c(c2c1=O)CCCC3	0
COc1cccc(CN2CCN(C(=S)Nc3ccc(S(N)(=O)=O)cc3)CC2)c1	0
O=C(N/N=C/c1ccc(Br)o1)c1ccccn1	0
CCc1ccc(NC(=O)Cn2ncn3cccc3c2=O)cc1	0
COc1ccccc1CN(C)C[C@H]1OCc2cnnn2CCCC(=O)N([C@H](C)CO)C[C@H]1C	113
Cc1cc2c(cc1S(=O)(=O)N1CC(C)CC(C)C1)OCC(=O)N2 (stereo unspecified)	85
Cc1cc(C(F)F)n2nc(C(=O)Nc3cnn(Cc4ccc(Cl)cc4Cl)c3)nc2n1	0
COc1ccc(CN(C)C[C@H]2Oc3c(NC(=O)Nc4ccccc4)cccc3C(=O)N([C@@H](C)CO)C[C@H]2C)cc1	0
C[C@@H]1CN([C@@H](C)CO)C(=O)c2cc(NC(=O)Cc3cn(C)c4ccccc34)ccc2O[C@@H]1CN(C)Cc1ccncc1	0
C=CCNC(=O)CCn1c(=S)[nH]c2cc3c(cc2c1=O)OCO3	0
CCOC(=O)CSc1ncc(-c2ccccc2)nn1	0
C[C@H](CO)N1C[C@H](C)[C@H](CN(C)Cc2cccc(C(F)(F)F)c2)Oc2ncc(-c3ccccc3)cc2C1=O	0
Cc1noc(C)c1NC(=O)Nc1ccc2c(c1)CC(=O)N([C@@H](C)CO)C[C@H](C)[C@@H](CN(C)Cc1ccc3c(c1)OCO3)O2	0
CC1=C(C(=O)Nc2ccccc2Cl)C(c2cc(Br)ccc2OCC(N)=O)NC(=S)N1 (stereo unspecified)	0
